Experimental data reported in ChEMBL document CHEMBL3988442, “University of Dundee, Small-Polar-MMV Screening Library” (2021).
Screen size: about 48,000 compounds; about 13,000 (27%) showed an effect of 50% or more. The list shows a part of the results.

The compounds below were run on Wolbachia pipientis (assay: Anti-Wolbachia Cell-Based Screen). Details: 5 µM.
Assay type: functional
Design: scale not given: in the data most compounds retested in dose-response had high values

| SMILES | Percent Effect |
| --- | --- |
| CC1(C(=O)N2CCOCC2)CN(CC2CCOCC2)CCO1 (configuration not stated) | 129.5% |
| COCCN1CCC12CCN(C(=O)c1ccsc1)CC2.O=C(O)C(F)(F)F | -8.3% |
| Cc1cncc(C(=O)N2CCC3(CC2)NC(=O)CC3c2ccccc2)c1.O=C(O)C(F)(F)F (configuration not stated) | -43.74% |
| Cc1ccc(NS(=O)(=O)c2c[nH]c3ncccc23)nc1 | 17.74% |
| CNS(=O)(=O)c1cccc(CNC(=O)c2cnn(C)c2C)c1 | -2.681% |
| O=C(c1ccccn1)N1Cc2nccn2CC(COc2cccnc2)C1 (configuration not stated) | -5.974% |
| CC(C)S(=O)(=O)N1C[C@@H](O)[C@H](N(C)Cc2ccc(F)cc2)C1 | 92.86% |
| O=C(NCC(O)COc1ccccc1)C1(c2ccc(F)cc2)CC1 (configuration not stated) | -6.241% |
| Cc1nc2c(c(N3C[C@@H](C)[C@@](C)(O)C3)n1)CCC2 | 13.84% |
| COc1ccc(CNC2CCCc3nc(N(C)C)ncc32)c(OC)c1 (configuration not stated) | 113.1% |
| O=C1CO[C@H]2CN(Cc3ccc4c(c3)OCO4)C[C@H]2N1 | -13.01% |
| O=C(Cc1cnn(-c2ccccc2)n1)NC1CCOCC1 | 19.75% |
| Cn1cc(N2CC3(CCN(Cc4cccs4)CC3)OCC2=O)cn1.O=C(O)C(F)(F)F | 13.04% |
| CC(=O)N1CCN(Cc2ccc(OCc3nccn3C)cc2)CC1 | 94.07% |
| CCC(C)N(C)S(=O)(=O)c1ccc(CCNC(C)=O)s1 (configuration not stated) | 12.12% |
| COCCNc1ccccc1CNC(=O)NCc1nc(C)c(C)s1 | -3.267% |
| COc1cccc(OC)c1CN1CC(=O)N(c2ccc(C)cc2)CC1C (configuration not stated) | 7.242% |
| CCc1noc(CN2CCN(C(=O)N(C)C)CC2)n1 | -9.661% |
| O=C(NCc1nncn1-c1ccccc1)C1CC(=O)N(CC2CC2)C1 (configuration not stated) | -5.786% |
| CC(CNC(=O)c1cnc[nH]1)Oc1ccc(Cl)cc1 (configuration not stated) | 110.7% |
| CC(=O)Nn1ccc2c(nnc3c(-c4ccccc4)cnn32)c1=O | 95.62% |
| Cc1noc(C)c1CN1CCN(C(=O)CCn2cncn2)CC1 | -2.995% |
| O=C1CCC2(CCOC2)CN1Cc1ccc2nsnc2c1 (configuration not stated) | -12.42% |

| SMILES | Percent Effect |
| --- | --- |
| Cn1cnnc1C1CCCN(C(=O)c2ccc3c(c2)OCCCO3)C1 (configuration not stated) | 0.4143% |
| CCc1ncnc2c1CCN(S(=O)(=O)CC)CC2 | 104.4% |
| O=C(NCC1CCOC1)c1cc(-c2cccc(Cl)c2)on1 (configuration not stated) | 10.92% |
| COCCN1C(=O)[C@H]2CC[C@@H]1CN(C(=O)Cc1c(F)cccc1Cl)C2 | -1.329% |
| N#CC1CCCN(c2ncnc3c2CCN(Cc2ccccc2)CC3)C1 (configuration not stated) | 115% |
| O=C(CCSc1ccc(F)cc1)NS(=O)(=O)c1ccc2c(c1)OCCO2 | 5.18% |
| CCc1cnc(NCC(c2ccncc2)N2CCOCC2)nc1 (configuration not stated) | -11.49% |
| CC(C)CCC(=O)N1CCN(c2ncnc3nc(N)ccc23)CC1 | -4.213% |
| N#CCCN(C(=O)CN1CCCC1c1ccsc1)c1ccccc1F (configuration not stated) | -4.506% |
| c1ccc(Cc2noc(CN3CCCC3Cn3cccn3)n2)cc1 (configuration not stated) | 101.6% |
| O=C(Cn1cc(Cl)cn1)NCCN1CCC(O)(c2ccc(F)cc2)CC1 | 66.04% |
| Cl.Clc1cccc(N[C@H]2CCCN[C@H]2Cc2ccccc2)c1 | 152.2% |
| O=C(CN1CCCC1c1nc2cc(F)ccc2[nH]1)NCc1ccccn1 (configuration not stated) | -7.361% |
| Cc1nc(CN2CCCC(NCCOCC(F)(F)F)C2)no1 (configuration not stated) | -2.958% |
| Cc1ccc(N2CC3(COCCN(Cc4cnn(C)c4)C3)OCC2=O)s1.O=C(O)C(F)(F)F (configuration not stated) | -8.814% |
| Cc1nc(N2CCN(C(=O)c3ccccc3)CC2)c2cnn(C)c2n1 | 113.9% |
| CC(C)N1CCCn2c(nc(CNC(=O)c3nccn3C)cc2=O)C1.O=C(O)C(F)(F)F.O=C(O)C(F)(F)F | -1.312% |
| CN(Cc1cccc(F)c1)C1CCN(CCc2ccccn2)CC1 | 5.619% |
| O=C(c1ccc(CN2CCCC2)cc1)N1CCCC(n2cccn2)C1 (configuration not stated) | 0.6704% |
| O=C(CCOc1ccccc1F)N1CCOCC1 | 105.4% |
| CCc1nnc(CN2CCCN(C(=O)c3ccccn3)CC2)o1 | -2.51% |
| COc1cncc(N2CCN(Cc3ccco3)CC2)n1 | -6.733% |
| Cc1ccsc1C(=O)N1CCc2ncc(CN3CCCC3)n2CC1.O=C(O)C(F)(F)F | -31.81% |

| SMILES | Percent Effect |
| --- | --- |
| O=C(CN1CCS(=O)(=O)CC1)NC1CCCCc2ccccc21 (configuration not stated) | -11.03% |
| COCC(=O)N1CC[C@@H]2CN(Cc3cccnc3)S(=O)(=O)[C@@H]2CC1 | 104.6% |
| Cl.c1cnc(Nc2cc(CCC3CCCNC3)ccn2)cn1 (configuration not stated) | 75.77% |
| NC1CCN(C(=O)c2cnc(Cc3c(Cl)cccc3Cl)nc2O)C1 (configuration not stated) | -9.17% |
| NC(=O)c1cc2c(nc1CC1CCCCO1)CCC2 (configuration not stated) | -20.91% |
| CCN(CC)CC1CN(Cc2c(C)noc2C)Cc2nccn2C1 (configuration not stated) | -2.257% |
| c1cncc(CN2CCC(NCCc3ccc4c(c3)CCO4)CC2)c1 | 11.75% |
| CC(C)c1nc(C2CCCN(C(=O)c3ccc4nccn4c3)C2)no1 (configuration not stated) | -6.875% |
| CN(C)c1ccc(C(=O)N2Cc3cnc(C(C)(C)C)nc3C2)cc1 | 19.06% |
| c1ccc(Cc2nc(CNC3CCC4(CCNCC4)CC3)no2)cc1 | 94.06% |
| C[C@H](NC(=O)c1cnc(-c2ccccc2)nc1O)C(N)=O | -2.731% |
| CO[C@@H]1CCN(Cc2c(C)noc2C)[C@@H]2CN(Cc3ccco3)C[C@@H]21.O=C(O)C(F)(F)F.O=C(O)C(F)(F)F | 102.8% |
| CCNC(=O)N1CCN(Cc2nc3ccccc3[nH]2)[C@@H]2CS(=O)(=O)C[C@@H]21 | 3.535% |
| COc1ccc2c(C)c(C(=O)NCC3CN(S(C)(=O)=O)CCO3)oc2c1 (configuration not stated) | -45.67% |
| CN1CC(Oc2ccccc2)=NC(SCC(=O)c2ccccc2)=N1 | 31.32% |
| COCCN1CCN(Cc2coc(-c3ccccc3Cl)n2)CC1 | -11.13% |
| Cc1ccc(N(CCC#N)C(=O)CN2CCCC2c2cccs2)cc1 (configuration not stated) | -26.13% |
| Cc1noc(C)c1C(=O)NCc1ccc(N2CCOC(C)C2)nc1 (configuration not stated) | 6.815% |
| CC1CCCCN1CCNC(=O)c1ccccc1N1CCOCC1 (configuration not stated) | 19.03% |
| CCN1CCCC1(C)c1nc(C)cc(N)n1 (configuration not stated) | 113.3% |
| O=C(NCCN1CCOCC1)Nc1cnc2cc(Cl)ccc2c1O | 96.85% |
